Assay results as given in PubChem BioAssay AID1159580 (chemical genetic matrix, 2015).
The whole screen tested about 5,500 compounds, of which about 2,000 (36%) were called active. Roughly 18% stayed inconclusive and do not appear here. Cut-off read from the data, not from the text of the source: active = normalized growth mostly below about 0.91 (no sharp cut-off); inconclusive = no clear call, values can overlap the other calls; inactive = mostly above about 0.92. Some of the results follow.

Experiment: chemical genetic growth profiling, strain panel (AID 1159580);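 note: tested at 20 µM; growth read once vehicle control cultures reached saturation at 30 °C; 1 = growth at the plate median or of vehicle wells; lower values mean less growth of the strain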
Conditions: S. cerevisiae deletion strains, growth OD

Measured: normalized growth

O=C(O)C1CC(=O)N(Cc2ccccc2Cl)C1 (stereo not drawn)
inactive: locus YAL013W, strain DEP1, active compounds read low 1.01 | locus YBR229C, strain ROT2, active compounds read low 1 | locus YCL061C, strain MRC1, active compounds read low 1.02 | locus YDL101C, strain DUN1, active compounds read low 0.994 | locus YDL134C, strain PPH21, active compounds read low 1.01 | locus YDR150W, strain NUM1, active compounds read low 0.947 | locus YEL061C, strain CIN8, active compounds read low 1.03 | locus YGR078C, strain PAC10, active compounds read low 1.01 | locus YHR030C, strain SLT2, active compounds read low 1.15 | locus YHR087W, strain rtc3, active compounds read low 1.01 | locus YJR043C, strain POL32, active compounds read low 0.966 | locus YJR075W, strain HOC1, active compounds read low 1 | locus YLR039C, strain RIC1, active compounds read low 1.04 | locus YLR058C, strain SHM2 (second series), active compounds read low 1 | locus YLR085C, strain ARP6, active compounds read low 1.04 | locus YLR262C, strain YPT6, active compounds read low 1.01 | locus YML094W, strain GIM5, active compounds read low 1.04 | locus YMR219W, strain ESC1, active compounds read low 1.01 | locus YMR263W, strain SAP30, active compounds read low 1.01 | locus YMR307W, strain GAS1, active compounds read low 1.02 | locus YNL153C, strain GIM3, active compounds read low 0.992 | locus YNL298W, strain CLA4 (second series), active compounds read low 1.07 | locus YNL322C, strain KRE1, active compounds read low 1.01 | locus YNR030W, strain Alg12, active compounds read low 1.03 | locus YOL006C, strain TOP1, active compounds read low 1.08 | locus YPL055C, strain LGE1, active compounds read low 0.931 | locus YPL241C, strain CIN2, active compounds read low 1.11 | locus YPR135W, strain CTF4, active compounds read low 1.06
